High-throughput results deposited in PubChem BioAssay by National Center for Advancing Translational Sciences (NCATS).
Hits are enriched below; roughly 8.8% of the tested compounds scored in any of these assays.
HT1080 IDH1KD tx: kills HT-1080 cells with IDH1 knockdown | HT-1080 IDH1 knockdown viability, ATP luminescence, 48 h | AID 686971 | 2% of 360,000 active | Potency, µM (top dose mostly 46.1 µM), without a hit: at the top dose activity, negative = toxicity, usual class: cytotoxic;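 further: potency means the concentration at half of the fitted maximal effect; 0% = DMSO wells and -100% = cell-free medium wells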
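HT-1080-IDH1KD cells (IDH1 knocked down), 750/well in RPMI with 5% FBS, treated with compound 48 h at 37 degrees C. Viability by CellTiter-Glo luminescence, normalised to DMSO and no-cell wells; concentration-response curves classed.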
HT1080-NT tox: kills 2HG-producing HT-1080-NT fibrosarcoma cells. 1.6% of 360,000 active. Potency, µM (top dose mostly 46.1 µM), for inactives: top-dose activity, negative = less viability, actives largely listed as cytotoxic. HT-1080-NT fibrosarcoma viability, CellTiter-Glo ATP luminescence, 48 h. AID 686970;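 further: NT is the 2HG producing partner of a matched IDH1 knockdown line; potency means the concentration at half of the fitted maximal effect; 0% = DMSO-treated cells and -100% = media-only wells without cells; nearly all actives have a fitted effect of over 55% in size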
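Viability of the 2HG-overproducing fibrosarcoma line after 48 hours of compound exposure at 37 degrees C was determined by luminescence with CellTiter-Glo, and concentration-effect curves were then fitted and categorized.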
KB-V1 MDR tox: KB-V1 MDR subline cytotoxicity; AID 1347076; Potency, µM (top dose mostly 46.1 µM), usual class: cytotoxic; KB-V1 MDR cells viability, CellTiter-Glo, 72 h; 3.4% of 400,000 active; further: potency means the concentration at half of the fitted maximal effect; nearly all actives have a fitted effect of over 60% in size
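Cytotoxicity toward P-gp-expressing KB-V1 cells was determined as loss of CellTiter-Glo luminescence after 72 h at 37 degrees C. Compounds were tested in quantitative HTS format across a concentration range, with curves fitted to normalized data.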
KB-3-1 cytotox: kills parental KB-3-1 adenocarcinoma cells. KB-3-1 viability, CellTiter-Glo ATP luminescence, 72 h. Potency, µM (titrated, usually from 46.1 µM), most hits filed as cytotoxic. 1.4% of 400,000 active. AID 1347075; further: potency means the concentration at half of the fitted maximal effect; nearly all actives have a fitted effect of over 60% in size
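KB-3-1 cells, DMEM (no phenol red) + 10% FBS; compound by pin transfer, 72 h, 37 °C. Readout: CellTiter-Glo luminescence after 10 min. Data normalized, curve-fitted.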
IL1B secr inh: inhibitors of inflammasome signaling (IL-1 beta secretion); THP-1 LPS/ATP IL-1B secretion, AlphaLISA, 16 h; active compounds read low; activity change, % at 57.5 µM; AID 743279; 4.7% of 360,000 active; in the data active means activity change below about -50%; inconclusive means mostly about -30% to -49%
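THP-1 cells pretreated 1 hr with compounds (up to 57.5 uM final), then stimulated with LPS (250 ng/mL final) plus ATP (1.25 mM final); secreted IL-1B measured by AlphaLISA after 16 hr, decreased signal indicating inhibition.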
An asterisk follows results filed as active; i = inactive; ? = inconclusive; . = no result shown; [ ] = dose if it differs, or a comment. Unless noted, the call rests on the fitted dose curve; in most records, active means well fitted curve in the direction sought with a large enough effect; inconclusive means small, poorly fitted or top-dose-only effect, or another doubt; inactive means no such curve, though single readings can be large; an effect the other way counts as inactive or inconclusive. Unless noted, on the % scale 0 is the no-effect control and ±100 the full control effect.

SMILES	HT1080 IDH1KD tx	HT1080-NT tox	KB-V1 MDR tox	KB-3-1 cytotox	IL1B secr inh
O=C(Cc1csc(Nc2nc(=S)[nH]c3ccccc23)n1)N1CCN(c2cccc(Cl)c2)CC1	-16.8%	?	18.4µM*	23.1µM*	64.0
Cc1ccc2c(c1)c1c3n2CCCNC3CCC1 (stereo unspecified)	?	?	i	i	-54.5*
COc1ccc(NC(=O)CCCn2c(=O)c3sccc3n(Cc3ccccc3C)c2=O)cc1	-4.3%	13.2%	9.2µM*	i	2.5
Cc1ccc(C(=O)CC2(O)C(=O)N(C)c3ccccc32)s1 (stereo unspecified)	0.1%	5.5%	i	i	0.0
CC(=O)Nc1ccc(/C=C2\C=C(C(O)c3ccc(NC(C)=O)cc3)c3ccccc32)cc1 (stereo unspecified)	.	.	i	i	.
CCOc1ccc(/C=C2/Sc3ccc(C(=O)N4CCOCC4)cc3N(C)C2=O)cc1OC	?	-16.1%	?	i	-62.0*
COc1ccc(-c2cc(C(=O)OCC(=O)c3ccc(C)cc3)c3cccc(Cl)c3n2)cc1	.	.	i	i	.
CCN(C(=O)COC(=O)c1cccs1)c1c(N)n(Cc2ccccc2)c(=O)[nH]c1=O	0.0%	-1.2%	i	i	3.9
COc1ccc(/C=C2\Sc3ccc(C(=O)NC4CC4)cc3N(C)C2=O)cc1OC	0.0%	-26.9%	?	i	-8.1
Cc1c(C(=O)N2CCC[C@H]2CO)oc2c(F)cccc12	-3.9%	-2.2%	i	i	0.0
CCCC[n+]1c(/C=C/c2c(OC)cc(OC)cc2OC)ccc2ccccc21	.	.	i	i	.
CC1CCN(S(=O)(=O)c2ccc(NC(=O)c3ccccc3F)cc2)CC1	-51.9%	-2.0%	?	i	-14.3
COc1ccc(NS(=O)(=O)c2cccc(C(=O)O)c2)cc1S(=O)(=O)N1CCCCC1	-3.8%	2.4%	i	i	0.1
CCOc1ccc(NC(=O)CNS(=O)(=O)c2ccc(Br)s2)cc1	.	.	i	i	.
CC(C)CNC(=S)NNC(=O)c1csc2ccccc12	-21.4%	?	14.6µM*	i	-25.7
COc1ccccc1NC(=O)/C(C#N)=C/C=C/c1ccco1	1.41µM*	1.78µM*	?	1.46µM*	22.9
CNc1cncc(C(=O)O)c1	14.7%	-0.2%	i	i	1.8
CN(C)CCCN(C(=O)c1ccc(S(=O)(=O)N(C)C)cc1)c1nc2ccc(F)cc2s1	4.0%	-14.9%	i	i	-0.5
COc1ccc(S(=O)(=O)N2CCOCC2)cc1NC(=O)COc1ccc(C)cc1	-2.7%	0.0%	.	.	-50.8*
CCCn1c(=O)c(C(=O)NNC(=O)Cc2ccccc2)c(O)c2ccccc21	-24.3%	-15.9%	?	i	21.0
CCC(C)NC(=O)COC(=O)c1csc2c1CCCC2 (stereo unspecified)	26.0%	3.9%	i	23.1µM*	27.8
NC(=O)c1cc(C(=O)c2ccc(Cl)cc2)c[nH]1	3.0%	0.6%	i	i	-16.8
CC1(CCc2ccccc2)NC(=O)N(CC(=O)Nc2ccc(OC(F)F)cc2)C1=O (stereo unspecified)	-2.9%	2.0%	20.6µM*	i	?
O=C(Nc1ccc(Oc2ccc(NC(=O)Nc3ccc([N+](=O)[O-])cc3)cc2)cc1)Nc1ccc([N+](=O)[O-])cc1	?	?	?	18.4µM*	-87.6*
N#Cc1ccc(NS(=O)(=O)c2ccc(-c3cnc(C4CC4)o3)cc2)cc1	.	.	i	i	.
SMILES	HT1080 IDH1KD tx	HT1080-NT tox	KB-V1 MDR tox	KB-3-1 cytotox	IL1B secr inh
COc1ccc(S(=O)(=O)N2CCN(C(=O)/C=C/c3ccco3)CC2)cc1	4.3%	6.5%	i	i	-13.5
COc1ccccc1/C=C/C=N\N1CCN(Cc2ccccc2Cl)CC1	10.4%	11.1%	16.4µM*	i	-24.2
CC[C@@H](C)[C@@H](C(=O)N1CCN(C(=O)OC(C)(C)C)CC1)n1cc(CCCCNC(=O)OC(C)(C)C)nn1	-1.9%	-2.0%	20.6µM*	?	-22.4
CCc1nnc(NC(=O)c2ccc(S(=O)(=O)N(CC)Cc3ccccc3)cc2)o1	?	-22.1%	?	?	20.8
Cc1cc(Nc2cccc([N+](=O)[O-])c2)c2cccc(C)c2n1	-28.4%	?	i	i	-95.5*
CCOc1ccc(-c2csc3nc[nH]c(=O)c23)cc1	7.3%	-0.8%	i	i	?
O=C(c1ccc(CN2CCOCC2)cc1)N1CCC(Cc2ccccc2)CC1	-0.6%	-3.5%	20.6µM*	i	-19.1
COc1ccc2c(C)cc(=O)oc2c1	4.7%	27.0%	i	i	-18.6
COc1ccc(C(O)c2nc(-c3cccc(O)c3)cs2)cc1 (stereo unspecified)	0.0%	-6.8%	i	i	0.0
Cc1cc(C)nc(OC(C(=O)O)C(OCC(C)C)(c2ccccc2)c2ccccc2)n1 (stereo unspecified)	-16.4%	-24.8%	i	i	19.8
Cc1ccc(CNC(=O)COc2ccc(C(=O)c3ccc(F)cc3)cc2)cc1	2.2%	-4.6%	?	?	?
COc1ccc2nc(NC(=O)c3ccc(NC(=O)C4CCCO4)cc3)sc2c1 (stereo unspecified)	-3.2%	0.7%	i	7.31µM*	-1.6
CCOCCCn1c(=N)c(C(N)=S)cc2c(=O)n3cccc(C)c3nc21	0.5%	33.0%	16.4µM*	?	-11.0
O=C(CC1NCCc2ccccc21)Nc1ccccc1 (stereo unspecified)	4.0%	-18.2%	i	i	-7.6
Cc1ccccc1C(=O)Nc1ccccc1-c1nnn(CC(=O)Nc2ccc3c(c2)OCCO3)n1	-16.1%	-23.1%	3.66µM*	?	32.1
CCCCn1c(SCC(=O)Nc2cc(NC(=O)c3ccco3)ccc2C)nc2ccccc2c1=O	11.2µM*	?	?	i	17.6
C[C@@]12CCC=C[C@H]1[C@H](c1ccc3ccccc3c1Br)N(Cc1ccccc1)C2=O	?	?	?	?	-54.5*
CC1CCN(S(=O)(=O)c2ccc3c(c2)c(=O)c(C(=O)NCc2ccco2)cn3C)CC1	-17.7%	-14.9%	9.2µM*	?	-11.5
Cc1cc(Br)ccc1NC(=O)c1sc2ncnc(N3CCN(c4ccccn4)CC3)c2c1C	8.1%	12.2%	?	6.51µM*	-77.0*
CCOC(=O)N1CCN(c2ccc(C(=O)c3cccc(F)c3)cc2)CC1	-1.2%	?	?	i	?
